# Compound activity deposited in PubChem BioAssay by National Center for Advancing Translational Sciences (NCATS).
# Rows were chosen to be rich in hits. Some 2.7% of all compounds tested hit in one or more screens of this group.
# GLP-1R inv ag = acts as inverse agonist at human GLP-1 receptor; AID 624417; Potency, µM (doses to about 38.3 µM), for inactives: at the top dose activity change, negative = inhibition, hits mostly inhibitors; 410,000 tested, 1.6% active; HEK293 GLP-1R CRE-luciferase, luminescence, 24 h; GLP-1R form is constitutively active; P43220; note: % is set by controls: 0 for no effect and ±100 for the full control effect; nearly all actives have a fitted effect of over 55% in size
# Target sequence (P43220 whole entry, looked up): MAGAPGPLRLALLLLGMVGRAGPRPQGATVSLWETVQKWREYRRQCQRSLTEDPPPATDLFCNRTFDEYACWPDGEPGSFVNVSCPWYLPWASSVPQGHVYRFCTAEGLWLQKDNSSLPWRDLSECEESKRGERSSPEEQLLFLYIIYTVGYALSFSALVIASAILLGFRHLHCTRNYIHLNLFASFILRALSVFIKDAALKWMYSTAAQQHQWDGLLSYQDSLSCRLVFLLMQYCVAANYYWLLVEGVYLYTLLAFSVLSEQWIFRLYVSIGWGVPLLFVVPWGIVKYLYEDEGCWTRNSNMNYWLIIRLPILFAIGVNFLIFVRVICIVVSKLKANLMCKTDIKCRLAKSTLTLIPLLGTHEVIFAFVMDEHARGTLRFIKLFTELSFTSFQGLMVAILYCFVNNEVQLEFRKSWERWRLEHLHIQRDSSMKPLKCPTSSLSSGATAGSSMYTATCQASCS
#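 Seeding at 200 cells/uL, 12 h culture, 24 hr compound treatment, then luciferase reagent and a luminescence read; cells are HEK293 stably expressing a constitutively active GLP-1R plus cAMP-responsive luciferase.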
# GLP1R cytotox = cytotoxicity counter-screen for GLP-1 receptor inverse agonists; HEK293 cAMP-luciferase reporter cells, luminescence, 24 h; Potency, µM (doses to about 38.3 µM), inactives show at the top dose activity change, negative = inhibition, most hits filed as inhibitors; 410,000 tested, 0.13% active;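 note: loss of luciferase light is scored as toxicity; % is set by controls: 0 for no effect and ±100 for the full control effect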
#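 Cells in DMEM/10% Nu serum/1% pen-strep, 1536-well format. Pre-incubated 12 h, dosed with 23 nL compound, incubated a further 24 h. Luciferase detection, 12 min at room temp, luminescence.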
# a7 integrin act = integrin-mediated muscular dystrophy alleviation activation | 350,000 tested, 0.064% active | Potency, µM (doses to about 38.3 µM), for inactives: at the top dose activation, actives largely listed as activators | alpha7betagal myoblasts, beta-gal FDG fluorescence, 48 h;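 note: 100% = response of the positive control SU9516; nearly all actives have a fitted effect of over 60% in size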
#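 Alpha7betagal+/- myoblasts (passage 13) were plated 16-24 hr, then exposed to compounds (1:260 dilution of DMSO stock) for 48 hours at 37C. After MPER lysis, β-galactosidase reporter activity was read as FDG fluorescence (ex 480/em 540) after 30 minutes.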
# BRCA1 expr up = activators of BRCA1 expression; MCF7-BRCA1-FFLuc reporter, luminescence, 48 h; response scale: scaled: vehicle 0%, 10 µM genistein 100%; Potency, µM (titrated, usually from 46.1 µM), without a hit: at the highest dose activation, most hits filed as activators; 380,000 tested, 1.1% active; AID 624202; note: nearly all actives have a fitted effect of over 80% in size
#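 Activators of BRCA1 expression were detected as increased firefly luciferase luminescence in engineered MCF7 cells after 48 h compound incubation. Signals were scaled to genistein 10 microM as full activation.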
# GLP1R ag = GLP-1 receptor (human) agonism; HEK293 GLP-1R CRE-luciferase, luminescence, 4-6 h; cells express a hypersensitive GLP-1R form; 380,000 tested, 0.007% active; P43220; AID 624172; Potency, µM (top dose mostly 45.6 µM), for the others: top-dose activation, hits mostly activators; note: % of control where 0% means no effect
# Active calls of the source: *; ? = inconclusive; · = no result given. Calls come from the whole dose curve; as a rule, active = well fitted curve in the direction sought with a large enough effect; inconclusive = small, poorly fitted or top-dose-only effect, or another doubt; inactive = no such curve, though single readings can be large; an effect the other way counts as inactive or inconclusive. Potency is the fitted concentration of half-maximal effect.
SMILES,GLP-1R inv ag,GLP1R cytotox,a7 integrin act,BRCA1 expr up,GLP1R ag
CCCCC1CCC(C(=O)Nc2ccccc2N2CCOCC2)CC1 (stereo not given),10µM*,3%,-14%,-16%,-6%
CC(C)=C1C(=O)NN(c2ccc(C)c(Cl)c2)C1=O,?,12%,15%,1%,-34%
N/C(=N\OC(=O)c1cccc(Br)c1)c1ccncc1,18%,?,-9%,14µM*,11%
O=C(C[n+]1cc(Br)cc(Br)c1)c1ccc(I)cc1,·,·,·,0%,·
CCc1ccc(N2C(=O)C(Cl)=C(N3CCOCC3)C2=O)cc1,31%,-2%,-30%,47%,0%
O=C(Nc1ccc(F)cc1)c1ccc2snnc2c1,-10%,-12%,-25%,3%,11%
CCOC(=O)c1sc(NC(=S)NC(=O)CC(C)C)cc1C,10µM*,?,10%,?,4%
CCOC(=O)c1cc(OC(=O)c2cc(Cl)ccc2OC)n(-c2ccccc2)n1,1%,6%,·,10%,-9%
Cc1nc2ccc(NC(=O)CCC3CCCC3)cc2s1,-16%,11%,7%,11µM*,10%
CN(C)/C(=C\C(=O)c1ccccc1)C(=O)c1ccccc1,14%,-14%,16%,-7%,1%
O=C1NN(c2cccc(Br)c2)C(=O)/C1=C\c1ccc(O)cc1,10µM*,?,2%,-1%,-2%
COc1ccc2ccccc2c1CNCc1ccc(C)cc1,10µM*,-25%,-55%,6%,21%
O=C(c1ccc(N2CCCC2)c([N+](=O)[O-])c1)N1CCN(S(=O)(=O)c2ccc(Cl)cc2)CC1,10µM*,-10%,14%,-41%,-10%
COc1cccc(NC(=O)Nc2ccc3nc(C)c(C)nc3c2)c1,5%,-4%,35%,?,1%
COc1ccc(Br)cc1/C=C/C(=O)c1ccc(NC(C)=O)cc1,5µM*,-11%,-62%,-100%,-38%
COc1cccc(CSc2nc3n(n2)C(c2ccccc2C)C(C(=O)Nc2ccccc2OC)=C(C)N3)c1 (stereo not given),-28%,1%,·,·,·
Cc1cc(Br)c2c(c1)C(O)(N1CCCCC1C)C(=O)N2 (stereo not given),11µM*,-8%,-6%,-20%,7%
O=C(/C=C/c1cccs1)Nc1nccs1,3%,0%,0%,?,1%
CN(C)CCNC(=O)COc1ccc(C23CC4CC(CC(C4)C2)C3)cc1,2.8µM*,?,-62%,-48%,8%
COc1ccc(S(=O)(=O)n2nc(-n3c(C)ccc3C)c3c(F)cccc32)cc1OC,10µM*,28%,-21%,-54%,0%
Cc1ccc(-n2c3nc(=O)[nH]c(=O)c-3cc3c(C)nn(-c4ccccc4)c32)cc1Cl,7%,0%,·,6%,0%
Cc1ccc(NC(=O)CSc2nc3c(oc4ccccc43)c(=O)n2Cc2ccco2)cc1,-6%,-8%,·,12%,·
COc1ccc(NC(=O)c2cccnc2Nc2ccc(OC)cc2)cc1,10µM*,-9%,-8%,12%,9%
CC(C)Cn1c(-c2cccs2)nc2nc3ccccc3nc21,4µM*,148%,-25%,-29%,8%
Cc1ccc(Cn2ccnc2C(=O)Nc2ccccc2)cc1,0%,-3%,1%,13µM*,12%
SMILES,GLP-1R inv ag,GLP1R cytotox,a7 integrin act,BRCA1 expr up,GLP1R ag
CN(CC(=O)Nc1cccc(F)c1)C(=O)CCCNC(=O)c1ccc(Cl)cc1,-1%,-6%,-2%,11µM*,6%
COc1cccc(CC(=O)NCc2ccc3c(c2)CCN3C(C)=O)c1,5%,5%,·,·,·
Cc1cccc(OCc2nc(-c3ccccn3)n[nH]2)c1,?,?,19%,35%,16%
Nc1nc(-c2ccc3c(c2)CCCC3)cs1,?,-4%,-3%,3.2µM*,0%
CN(Cc1ccccc1)c1ccc(/C=C/c2sc3ccccc3[n+]2C)cc1,·,·,·,-61%,·
COC(=O)c1ccc(COC(=O)CNC(=O)CNC(=O)c2ccc(OC)cc2)cc1,8%,?,5%,-26%,2%
CCCn1c2ccccc2c2cnn(CC(=O)NCc3cc(OC)ccc3OC)c(=O)c21,16%,35%,·,·,·
CC(C)=CCC[C@H](C)C[C@@H]1Cc2[nH][nH]c(=O)c2[C@@H](c2ccc(F)cc2)O1,5.6µM*,-16%,·,9%,6%
CN(C)CCNC(=O)c1coc(=O)c(Br)c1,79%,-3%,-37%,-1%,-8%
Cc1sc(NC(=O)CSC2=NCCS2)nc1-c1ccccc1,-21%,12%,-19%,-51%,1%
COc1ccc(N(C(=O)c2ccccc2C)S(=O)(=O)c2cccs2)cc1,?,-41%,-12%,-72%,7%
CCN1c2ccccc2-n2cccc2C12CCN(C(=O)Nc1ccccc1Br)CC2,10µM*,0%,·,·,·
CN(C)c1ccc(CC2CCc3ccccc32)cc1 (stereo not given),·,·,·,35%,·
Cc1cc(Nc2cccc(Cl)c2)nc(NCc2ccccc2)n1,10µM*,-11%,-44%,-49%,17%
COc1ccc(CN(C(=O)c2nsc(Cl)c2Cl)C(C(=O)NC2CCCC2)c2ccc(C)cc2)cc1 (stereo not given),?,2%,-5%,-65%,2%
CCN(CC1COc2ccccc2O1)C(=S)NCCCN(C)C (stereo not given),7.1µM*,-10%,-59%,-11%,-6%
Cc1cc(C)c2c(=O)nc(SCc3ccccc3C)n(C3CC3)c2n1,6%,18%,·,·,·
O=C(/C=C/c1ccccc1)Nc1ccc(Cl)cn1,-25%,?,-38%,3.5µM*,0%
C=C1C=C(C(F)F)n2ncc(C(=O)NCc3ccc(OC)c(OC)c3)c2N1,·,·,·,-21%,·
Cc1ccc(N2C(=O)C(CN3CCCCC3)C2c2ccccc2)cc1 (stereo not given),?,14%,-267%,-16%,7%
CC(N=c1ccccn1C(=O)Nc1ccc(Cl)cc1)c1ccco1 (stereo not given),?,-10%,14%,10µM*,-1%
CC(=O)/C=N/Nc1ccccc1,-1%,3%,20%,-3%,10%
O=C(Oc1ccc(C(=S)N2CCOCC2)cc1Br)c1cc(Cl)ccc1Cl,3%,-11%,-22%,10%,1%
CC(C)Cc1ccc(C(=O)NCCOc2ccccc2)o1,11µM*,0%,0%,?,12%
Cc1ccc2c(CC(=O)Nc3cccc(Cl)c3C)coc2c1,11%,5%,·,·,·
Nc1c(Br)cc(/C=C2\C=Cc3ccccc32)cc1Br,·,·,·,-4%,·
CCc1ccccc1NC(=O)Cn1nnc2sc3c(c2c1=O)CCC(C(C)(C)C)C3 (stereo not given),11µM*,-14%,·,·,·
